Test results: PubChem BioAssay (NCATS)
“And” between values parts separate entries of the source, which are not always exact repeats. Identical values can stand only once. Records with an inconclusive call do not appear. A call without a number means that no potency is given here. Some compounds were tested as several samples or in several runs, with calls that do not always agree. The source made the active and inactive calls. Calls follow the shape of the dose curve; as a rule, active = well fitted curve in either direction with a large enough effect; inconclusive = small, poorly fitted or top-dose-only effect; inactive = flat fitted curve, though single readings scatter.

What follows are molecules tested against Lysosomal alpha-glucosidase (Homo sapiens) (UniProt P10253) (assay: Confirmation of Inhibitors and Activators of Purified Human alpha-Glucosidase (AID 2115)). Settings: purified human GAA enzyme activity; series mostly up to 76.2 µM.
Source text: NIH Chemical Genomics Center [NCGC]
NIH Molecular Libraries Probe Production centers Network [MLPCN]
Assay Submitter (PI): Wei Zheng
Alpha-glucosidase is responsible for hydrolysis of terminal, non-reducing 1,4-linked alpha-D-glucose residues with release of alpha-D-glucose. It is a lysosomal hydrolase that is required for the degradation of a small percentage (1-3%) of cellular glycogen in human. Deficiency of this enzyme results in glycogen-storage disease type II (GSDII), also referred to as Pompe disease, an autosomal recessive disorder. Structurally normal glycogen is accumulated in lysosomes and cytoplasm in affected patients, primarily in muscle tissues. Excessive glycogen storage within lysosomes may interrupt normal functioning of other organelles and leads to cellular injury. In turn, this leads to enlargement and dysfunction of the entire organ involved (eg, cardiomyopathy and muscle weakness).
It has reported that the improper folding and trafficking of alpha-glucosidase resulting from the genetic mutations may account for a significant number of Pompe patients. […] We optimized this alpha-glucosidase assay in 1536-well plate format for identifying the novel small molecule inhibitors with the structures other than the sugar analogs in order to develop the new pharmacological chaperones.
NCGC Assay Protocol Summary:
This is a fluorogenic enzyme assay with 4-methylumbelliferyl-alpha-D-[…] as the substrate and human […] as the enzyme preparation. Upon the hydrolysis of this fluorogenic substrate, the resulting product, 1. 4-methyllumbelliferone, can be excited at 365 nm and emits at 440 nm which can be detected by a standard fluorescence plate reader. Data were normalized to the controls for basal activity (without enzyme) and 100% activity (with enzyme). The AC50 values were determined from concentration-response data modeled with the standard Hill equation.
Assay buffer: 50 mM citric acid (titrated with potassium phosphate to pH 5.0), 0.005% Tween-20, pH 5.0. (pH 5.0 is an optimal condition for this enzyme assay)
1536-well assay protocol for the human alpha-glucosidase:
(1) Add 2 ul/well of enzyme (4 nM final)
(2) Add 23 nL compounds in DMSO solution. The final titration was 0.7 nM to 77 uM.
(3) Add 1 ul of substrate (400 uM final)
(4) Incubate at room temperature for 20 min.
(5) Add 2 ul stop solution (1M NaOH and 1M Glycine mixture, pH 10)
(6) Detect the assay plate in a ViewLux plate reader (PerkinElmer) with Ex=365 nm and Em=440nm.
Keywords: Alpha-glucosidase, Pompe Disease, pharmacological chaperone, chaperone therapy, high throughput screening, alpha-glucosidase inhibitor, MLSMR, MLSCN, NIH Roadmap, qHTS and NCGC
With CC(=O)c1ccc(N2CCN(S(=O)(=O)c3ccc4c(c3)n(C)c(=O)n4C)CC2)cc1 the Potency was “inactive”.
For CC(=O)c1ccc(N2CCN(S(=O)(=O)c3ccc4c(c3)C(Cl)(Cl)C(=O)N4)CC2)cc1, the Potency was 32.6 µM (active) and inactive.
CC(=O)c1ccc(N2CCN(C(=O)c3ccc4c(c3)CCC(=O)N4)CC2)cc1 was tested, and the Potency was “inactive”.
With CC(=O)c1ccc(N2CCN(S(=O)(=O)c3ccc4c(c3)CC(C)N4C(C)=O)CC2)cc1 (configuration not stated) the Potency was “inactive”.
For CC(=O)c1ccc(N2CCN(S(=O)(=O)c3ccc4c(c3)CCC(=O)N4)CC2)cc1, the Potency was “inactive”.
With CC(=O)Nc1ccc(S(=O)(=O)N2CCN(c3ccc(C(C)=O)cc3)CC2)cc1 the Potency was “inactive”.
In the case of Cc1ccc(N2CCN(S(=O)(=O)c3ccc4c(c3)CC(=O)N4)CC2)cc1, the Potency is reported as “inactive”.
In the case of O=C1Cc2cc(S(=O)(=O)N3CCN(c4ccc([N+](=O)[O-])cc4)CC3)ccc2N1, the Potency is reported as 3.66 µM (active).
In the case of CC(=O)c1ccc(N2CCN(S(=O)(=O)c3ccc4[nH]c(=O)[nH]c4c3)CC2)cc1, the Potency is reported as “inactive”.
With COc1ccc(N2CCN(S(=O)(=O)c3ccc4c(c3)CC(=O)N4)CC2)cc1 the Potency was 23.7 µM (active).
In the case of N#Cc1ccc(N2CCN(S(=O)(=O)c3ccc4c(c3)CC(=O)N4)CC2)cc1, the Potency is reported as 2.91 µM (active).
In the case of CC(=O)c1ccc(N2CCN(S(=O)(=O)c3ccc(N4CCCC4=O)cc3)CC2)cc1, the Potency is reported as “inactive”.
In the case of O=C1Cc2cc(S(=O)(=O)N3CCN(c4cccc(C(F)(F)F)c4)CC3)ccc2N1, the Potency is reported as 14.9 µM (active).
With CC(=O)c1ccc(N2CCN(S(=O)(=O)c3ccc4c(c3)CCCN4C(C)=O)CC2)cc1 the Potency was “inactive”.
For CC(=O)c1ccc(N2CCN(S(=O)(=O)c3ccc4c(c3)C(=O)OC4)CC2)cc1, the Potency was “inactive”.
For O=C1Cc2cc(S(=O)(=O)N3CCN(c4ccc(O)cc4)CC3)ccc2N1, the Potency was 1.88 µM (active).
For CC(=O)c1ccc(N2CCN(S(=O)(=O)c3ccc4c(c3)CC(=O)N4)CC2)cc1, the Potency was 730 nM (active) and 749 nM (active) and 819 nM (active).
With CC(=O)c1ccc(N2CCN(S(=O)(=O)c3ccc4c(c3)oc(=O)n4C)CC2)cc1 the Potency was “inactive”.
For CC(=O)c1ccc(N2CCN(S(=O)(=O)c3ccc4c(c3)CCCC(=O)N4)CC2)cc1, the Potency was “inactive”.
O=C1Cc2cc(S(=O)(=O)N3CCN(c4ccc(CO)cc4)CC3)ccc2N1 was tested, and the Potency was 13 µM (active).
O=Cc1ccc(N2CCN(S(=O)(=O)c3ccc4c(c3)CC(=O)N4)CC2)cc1 was tested, and the Potency was 3.66 µM (active).
For CC(=O)c1ccc(N2CCN(C(=O)c3ccc4c(c3)CC(=O)N4)CC2)cc1, the Potency was “inactive”.
O=C1Cc2cc(S(=O)(=O)N3CCNCC3)ccc2N1 was tested, and the Potency was “inactive”.
In the case of CC(=O)c1ccc(N2CCN(S(=O)(=O)c3ccc4c(c3)OCC(=O)N4)CC2)cc1, the Potency is reported as “inactive”.
For CC(=O)N1CCN(S(=O)(=O)c2ccc3c(c2)CC(=O)N3)CC1, the Potency was 11.9 µM (active).
For CC(=O)c1ccc(N2CCN(S(=O)(=O)c3ccc4[nH]c(=O)oc4c3)CC2)cc1, the Potency was “inactive”.
In the case of CC(=O)c1ccc(N2CCN(S(=O)(=O)c3cc4c(cc3Cl)NC(=O)C4)CC2)cc1, the Potency is reported as 1.63 µM (active) and 4.61 µM (active).
